Laboratory results: PubChem BioAssay AID1852 (Sanford-Burnham Center for Chemical Genomics, 2009)
Screen size: about 2,500 compounds; about 1,100 (44%) were called active. The set was probably picked from earlier hits. The list shows a part of the results. Values without a mark were called inactive.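 How the source made its calls: active means inhibition above 50% at 4 µM in the single-point screen; inactive means inhibition of 50% or less.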

assay: blockers of TNF-a NF-kB luciferase induction – cell-based, HEK293T NF-kB-Luc, luminescence, selectivity assay for NOD1/NOD2 signaling inhibitor project, primary screen (AID 1852); details: TNF-a induced, 14 h, at 4 µM, stronger effect = higher value

SMILES | inhibition
O=S(=O)(Nc1nc2ccccc2nc1Nc1ccc(N2CCOCC2)cc1)c1cc(Cl)ccc1Cl | 77% (active)
O=C(Nc1ccc(Br)cc1)c1ccc(F)c(S(=O)(=O)N2CCN(c3ccccn3)CC2)c1 | 36.8%
COc1ccc2cc3c(N)nn(C(=O)Cc4ccccc4OC)c3nc2c1 | 91% (active)
CC(/C=C1\SC(=O)N(CCCC(=O)O)C1=O)=C\c1ccccc1 | 79.5% (active)
CC(=O)c1c(C)oc2ccc(N(C(C)=O)S(=O)(=O)c3ccc(F)cc3C)cc12 | -8.7%
COc1ccc(C(=O)N2CCCC(N3CCN(c4ccccc4OC)CC3)C2)c(OC)n1 (centres undefined) | 25%
CCc1ccccc1OCC(=O)Nc1nc(-c2cccnc2)cs1 | 15.7%
CCN(c1ccc(OC)cc1)c1ncnc2nc[nH]c12 | 86.3% (active)
CCCS(=O)(=O)c1cnc(C2COc3ccccc3O2)nc1N (centres undefined) | 48.4%
Cc1ccc(Sc2c(C=O)c3ccccc3n2C)cc1 | 86.4% (active)
Cc1ccc(NC2=C(Cl)C(=O)c3ccccc3C2=O)cc1 | -26.5%
CC1Cc2cc(S(=O)(=O)N3CCN(c4ccc(Cl)cc4)CC3)ccc2N1C(=O)C1CC1 (centres undefined) | 8.4%
S=C(NCCc1ccc(Cl)cc1)Nc1ccc(Cl)cc1Cl | -10.9%
O=C(O)c1ccc(N/N=C/c2ccc(OC(=O)c3cccc(Cl)c3)cc2)cc1 | -26.3%
Cc1ccc(-c2nnc(Sc3nc4ccccc4o3)c3ccccc23)cc1 | -46.1%
O=[N+]([O-])c1cc(-c2nc3nc4ccccc4nc3n2CCc2ccccc2)cc([N+](=O)[O-])c1 | -12.4%
O=C(N/N=C/c1c(O)ccc2ccccc12)c1cccnc1 | 101% (active)
O=C(NCc1cccs1)c1nc2c(nnn2Cc2ccccc2Cl)c(=O)[nH]1 | 98.2% (active)
O=C(CCN1C(=O)c2ccc([N+](=O)[O-])cc2C1=O)Nc1ccc(O)cc1C(=O)O | -3.9%
O=C1/C(=C/c2cccnc2)CCC/C1=C\c1cccnc1 | 104% (active)
Cc1ccccc1N1CCN(S(=O)(=O)c2nnc(NC(=O)c3ccc(F)cc3)s2)CC1 | -27.1%
O=C(Cc1cccs1)N/N=C\c1ccc([N+](=O)[O-])s1 | 49.1%
COc1ccc(C(=O)n2cc(C(=O)c3cc(C)ccc3O)cn2)cc1OC | 36.5%
CCOc1ccc(NC(=O)C2CCCN(S(=O)(=O)c3c(C)noc3C)C2)cc1 (centres undefined) | 49.2%
CCOC(=O)C1=C(Cc2ccc(F)cc2)C(=O)c2ccccc2C1=O | 90.8% (active)

SMILES | inhibition
COc1ccc2c(C#N)c3ccccn3c2c1 | 66.3% (active)
Oc1ccc2ccccc2c1N=Nc1ccccn1 | 95.8% (active)
COc1ccccc1-c1nnc(Nc2nc3c(OC)cccc3s2)o1 | 27.9%
Cc1ccc([N+](=O)[O-])cc1N=Nc1c(-c2ccc([N+](=O)[O-])cc2)[nH]n(C(N)=S)c1=O | 80.4% (active)
CCC(=O)N1CCN(c2ccc(NC(=O)c3cc4ccccc4o3)cc2Cl)CC1 | 101% (active)
Cc1ccc2nc(-c3ccc4c(c3)OCCO4)cn2c1 | 51.3% (active)
O=C(Nc1nnc(-c2ccc3c(c2)OCCO3)o1)c1ccc(Cc2ccccc2)cc1 | 105% (active)
Cn1c(/C=C/c2ccc(Cl)cc2)c([N+](=O)[O-])c(=O)n(C)c1=O | 18.7%
Nc1ccc(S(=O)(=O)Nc2nccc(/C=C/c3ccc(Cl)cc3Cl)n2)cc1 | 4%
Cc1ncoc1C(=O)NC1CCCc2c1cnn2-c1ccc(C(C)(C)C)cc1 (centres undefined) | 74.7% (active)
O=C(O)CSc1ncnc2sc3c(c12)CCCC3 | 31.1%
COc1ccc(Nc2nc(NCC3CCCO3)c3ccccc3n2)c(OC)c1 (centres undefined) | 31.4%
Cc1ccc(S(=O)(=O)Nc2cc(C)c(O)cc2C)cc1 | 29.5%
Cc1ccc(-c2csc3ncnc(Sc4nnc(CN5CCCCCC5=O)o4)c23)cc1 | 93.2% (active)
COc1ccc(NS(=O)(=O)c2ccc3c(c2)NC(=O)C(C)S3)cc1 (centres undefined) | 9.8%
CCOC(=O)/C=C/C(=O)Nc1ccc(S(=O)(=O)N(C)c2ccccc2)cc1 | -15.6%
COc1ccc2cc3c(N)nn(C(=O)c4cccc([N+](=O)[O-])c4)c3nc2c1 | 65.4% (active)
COc1ccc(NS(=O)(=O)c2ccc3c(c2)Cc2ccccc2-3)cn1 | 25.4%
CSCc1nnc(NC(=O)c2ccc(S(=O)(=O)N(CC(C)C)CC(C)C)cc2)o1 | 80.1% (active)
O=C(NCc1ccccc1)C1=C[C@@H](c2csc3ccccc23)C[C@@H](OCCCCO)O1 | 69.1% (active)
COc1ccc(S(=O)(=O)n2ccc(C(C)Oc3ccc(-c4ccccc4)c(F)c3)n2)cc1 (centres undefined) | 20.1%
COc1ccc(-c2csc3ncnc(NCCN4CCOCC4)c23)cc1 | 89.9% (active)
CCOc1ccc(S(=O)(=O)Nc2cnc3ccccc3c2)cc1 | 81.5% (active)
Cc1ccc(-n2c(C)cc(/C=c3/sc4nc5ccccc5n4c3=O)c2C)cc1 | -32%
COc1ccc(-c2cc(=O)oc3c(C)c(OC(=O)c4cccs4)ccc23)cc1 | 63.9% (active)

SMILES | inhibition
Cc1cc(C(=O)COC(=O)c2ccccc2Br)c(C)n1CC1CCCO1 (centres undefined) | -5.9%
S=c1[nH]nc(-c2cc(-c3ccccc3)n[nH]2)n1/N=C/C(Br)=C/c1ccccc1 | 105% (active)
O=C(Nc1ccc(Cl)cn1)C1CCN(c2ncnc3c2nc2n3CCCCC2)CC1 | 76.4% (active)
COc1ccccc1-c1nc(C#N)c(N2CCN(c3cccc(Cl)c3)CC2)o1 | -20.8%
Cc1ccc(NS(=O)(=O)c2ccc(-n3cccn3)cc2)c(C)c1 | 40.7%
O=[N+]([O-])c1ccc(O)c(/C=N/NC(=S)Nc2ccc(Cl)cc2Cl)c1 | 105% (active)
Cc1ccc(C)c(N2CCN(C(=O)CCS(=O)(=O)c3ccc4c(c3)NC(=O)C(C)S4)CC2)c1 (centres undefined) | 74.4% (active)
O=S1(=O)C=C(Sc2nc3ccccc3s2)c2ccccc21 | 82.7% (active)
Cc1cccc(C(=O)Nc2sc3c(c2C(=O)O)CCCC3)c1 | -8.5%
O=C(c1nnsc1S(=O)(=O)c1ccc(Cl)cc1)N1CCOCC1 | 52% (active)
Cc1ccc(-n2ncc3c2CCCC3NC(=O)c2cnccn2)cc1C (centres undefined) | 37.7%
Cc1cccc(NC(=O)c2cccc(NS(=O)(=O)c3ccc(Cl)cc3)c2)c1 | 23.1%
COc1ccc(NC(=O)c2cccc(S(=O)(=O)Nc3ccc(Br)cc3)c2)cn1 | 23.8%
O=C1CN(C(=O)Cn2ncc(Cl)c(Cl)c2=O)c2ccccc2N1 | 40.3%
CCC(C(=O)Nc1cccnc1)c1ccccc1 (centres undefined) | 3.6%
COc1ccc(CCN2C(=S)N(c3ccc(Cl)cc3)C(=O)C2CC(N)=O)cc1OC (centres undefined) | 17.3%
COc1ccc(CCNC(=O)C(C)n2nc(C)c3c(C)n(-c4ccc(C)cc4)nc3c2=O)c(OC)c1 (centres undefined) | 56.1% (active)
COc1ccc(-c2cn[nH]c2-c2ccc(OCc3ccc(F)cc3)cc2O)cc1OC | 4.6%
O=C(C(Cl)Cl)N1c2ccccc2OCC1c1ccccc1 (centres undefined) | 37.8%
Cc1ccc(NC(=O)Nc2nnc(-c3ccncc3)s2)cc1 | 27.4%
Cc1cc(C)cc(NC(=O)CSc2nnc(Cc3cccn3C)n2-c2ccc(F)cc2)c1 | 59.6% (active)
COc1cc(OC)c(OC)cc1/C=C1\CC(C)C/C(=C\c2cc(OC)c(OC)cc2OC)C1=O (centres undefined) | 32.3%
CCc1ccc(N(CC)c2ncnc3nc[nH]c23)cc1 | 82.5% (active)
Fc1ccccc1/C=N/Nc1nc(-c2ccccn2)nc2ccccc12 | 98.7% (active)
O=C(Nc1ccc2nc3n(c(=O)c2c1)CCCCC3)c1cc([N+](=O)[O-])ccc1F | 37.4%

SMILES | inhibition
Cc1ccc(CNC(=O)[C@H](C)[C@H]2C[C@]2(C)[C@H](NC(=O)OCc2ccccc2)c2ccccc2)o1 | 1.6%
Cc1ccc(C)c(-n2[nH]c3c4c(ccc3c2=O)C(=O)c2ccccc2C4=O)c1 | 58.4% (active)
Cc1ccc(-c2csc(NC(=O)c3ccc4c(=O)n5c(nc4c3)CCCCC5)n2)cc1 | 97.1% (active)
O=C(COC(=O)/C=C/C(=O)OCC(=O)Nc1ccccc1F)Nc1ccccc1F | 33.2%
CC1(C)CC(N2CCN(C(c3ccccc3)c3ccccc3)CC2)=CC(=[N+]2CCCCC2)C1 | 80.1% (active)
Cn1c(SCC(=O)N2CCCc3ccccc32)nc2ccccc2c1=O | 43.4%
CCSc1nsc(NC(=O)Nc2cccc(C(C)=O)c2)n1 | 30.4%
CC1C/C(=C/c2ccccn2)C(=O)/C(=C/c2ccccn2)C1 (centres undefined) | 96.2% (active)
O=C1/C(=C\c2cccc([N+](=O)[O-])c2O)SC(=S)N1Cc1ccccc1 | 14.2%
N#C/C(=C\c1ccc(O)c([N+](=O)[O-])c1)c1nc2ccccc2s1 | 76.9% (active)
COc1ccc2c(c1)c(=O)oc1c(C)c(OCc3ccc(C(=O)O)cc3)ccc12 | 34.1%
C=CS(=O)(=O)c1ccc(Oc2ccc(S(=O)(=O)C=C)cc2)cc1 | 103% (active)
CCOC(=O)c1sc2nc(CSc3ccccc3)[nH]c(=O)c2c1C | -7.9%
C/C(=N\NC(=O)c1ccc(-c2ccccc2)cc1)C1C(=O)c2ccccc2C1=O | 93.6% (active)
O=c1c(Cl)c(Cl)cnn1Cc1nnc(-c2ccc(Cl)cc2)o1 | 51.5% (active)
CC[n+]1ccc(/C=C/c2ccc(N(C)C)cc2)c2ccccc21 | 62.5% (active)
COc1ccc(C(=O)/C(C#N)=N/Nc2cccc([N+](=O)[O-])c2)cc1 | 87.9% (active)
O=C(Nc1ccc(Cl)c(Cl)c1)Nc1ccccc1NS(=O)(=O)c1cccs1 | 94.3% (active)
CCCOC(=O)c1[nH]c2c(c1C)C(=O)CC(c1cc(OC)c(OC)c(OC)c1)C2 (centres undefined) | 40.2%
C=CCC1(CC=C)CCCN1C(=O)c1cc(COc2ccc(C)nc2)on1 | 52.5% (active)
COc1ccc(CCNS(=O)(=O)c2ccc(Br)s2)cc1 | 35%
c1ccc(CCc2nn3c(-c4ccncc4)nnc3s2)cc1 | 82.6% (active)
CCCc1nc2c(=O)n(C)c(=O)nc-2n(C)n1 | 105% (active)
CN(C)S(=O)(=O)c1cccc(CSCc2cccc(S(=O)(=O)N(C)C)c2)c1 | 42.8%
